Where “and” joins values, the source holds several entries; their conditions need not be identical. Equal values may be shown once. Results filed as inconclusive are left out. Unmarked numbers belong to inactive results. Calls of active or inactive are those of the source. The call rests on the fitted dose curve; in most records, active means well fitted inhibition curve with a large enough effect; inconclusive means small, poorly fitted or top-dose-only effect; inactive means no such curve, though single readings can be large or run the other way.
Test: Primary qHTS for inhibitors of nuclear receptor binding SET domain protein 2 (NSD2) in an RCH-ACV wild type WT cells (2C) (AID 1645877); further: nearly all actives have a fitted effect of over 70% in size
Settings: RCH-ACV (leukaemia line) NSD2 WT (2C) viability, CellTiter-Glo, 72 h; series mostly up to 44.9 µM; activity change, negative = cell killing: at the top concentration
On the % scale 0 is the no-effect control and ±100 the full control effect; potency means the concentration at half of the fitted maximal effect.

| Compound | outcome | activity change, negative = cell killing [%] | Potency |
| --- | --- | --- | --- |
| CCCn1c(=O)c2[nH]c(-c3ccc(OCC(=O)O)cc3)nc2n(CCC)c1=O | inactive | – | – |
| CC1(C)CC2C=C(C(=O)O)C3COC(=O)C(O)(CO)C23C1 (stereo not given) | – | -11.5 | – |
| Cc1cc2c(F)c(Oc3ncnn4cc(OCC(C)O)c(C)c34)ccc2[nH]1 (stereo not given) | – | – | 7.28 µM (active) |
| C=C1C[C@]23C[C@H]1CC[C@H]2[C@@]12CC[C@H](O)[C@@](C)(C(=O)O1)[C@H]2[C@@H]3C(=O)O | – | 4.87 | – |
| C[C@@H]1CN(Cc2ncccn2)C[C@H]1c1nc2c(cnn2C2CCOCC2)c(=O)[nH]1 | – | -26.4 | – |
| CC1=CC(=O)CC(C)(C)C1/C=C/C(C)O[C@@H]1O[C@H](CO)[C@@H](O)[C@H](O)[C@H]1O[C@@H]1OC[C@](O)(CO)[C@H]1O (stereo not given in full) | inactive [at 17.3 µM] | – | – |
| O=C(c1ccc(/C=C/c2n[nH]c3ccccc23)cc1)N1CCNCC1 | – | – | 515 nM (active) and 1.86 µM (active) |
| C[C@@H]1C(=O)O[C@H]2[C@@H](O)C34[C@H]5C[C@@H](C(C)(C)C)C36[C@@H](OC(=O)[C@@H]6O)O[C@@]4(C(=O)O5)[C@@]12O (stereo not given in full) | – | -17 | – |
| COc1cc(O)c([C@@H](CC(=O)N2CC(C)CC(C)C2)c2ccc3c(c2)OCO3)c(OC)c1 (stereo not given in full) | – | -23.9 | – |
| CC/C=C/CC1=C(CCCCC(CCC(=O)O)OC(C)=O)CCC1=O (stereo not given) | – | – | 12.7 µM (active) |

Reference: PubChem BioAssay (NCATS)
